Screening data from PubChem.
Sampled rows, rich in hits. Any-hit rate of the full collection: about 3.2%.
ALOX15 inhib: qHTS Assay for Inhibitors of 15-hLO (15-human lipoxygenase); AID 887, 2007; Polyunsaturated fatty acid lipoxygenase ALOX15 (Homo sapiens), P16050; Potency, µM (titrated, usually from 57.1 µM), hits mostly inhibitors; 74,000 compounds, 1.4% hits; purified 15hLO-1, xylenol orange hydroperoxide absorbance; also: nearly all actives have a fitted effect of over 55% in size
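Purified human 15hLO-1 (40 nM final) in 25 mM Hepes pH 7.5, 0.01% Triton X-100 was preincubated with compound 15 min at room temperature, then reacted 6 min with 50 uM arachidonic acid; hydroperoxide detected by Fe-XO, 573/405 nm absorbance ratio.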
Tau fil binding: qHTS Assay for Tau Filament Binding; Microtubule-associated protein tau (Homo sapiens), P10636; recombinant tau filaments, thioflavin S fluorescence, 15 h; filaments grown with octadecylsulfate alongside compound; Potency, µM (top dose mostly 57.1 µM); 71,000 compounds, 2% hits;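 also: actives lower thioflavin S fluorescence by blocking filaments or displacing dye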
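Tau 2 uM in ThS buffer dispensed; compound added; 60 uM ODS added (finals 1 uM tau, 30 uM ODS); 15 h 37 C; fluor ex450/em510.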
Hsp90 Hop PPI: qHTS Assay for Disrupters of an Hsp90 Co-Chaperone Interaction; Potency, µM (doses to about 57 µM); AlphaScreen TPR2A-His6 binding biotin-Hsp90 C-terminal peptide; Hsp90 C-terminal peptide / TPR2A (Hop) interaction, human; 71,000 compounds, 0.44% hits; active = well fitted curve in either direction with a large enough effect; inconclusive = small, poorly fitted or top-dose-only effect, or another doubt
USP2a inh: qHTS Assay for Inhibitors of Ubiquitin-specific Protease USP2a; Potency, µM (titrated, usually from 38.3 µM), most hits filed as inhibitors; Ubiquitin carboxyl-terminal hydrolase 2 (Homo sapiens), O75604; AID 927, 2007; USP2a enzymatic assay, qHTS inhibition; 60,000 compounds, 0.1% hits; also: nearly all actives have a fitted effect of over 60% in size
Target sequence (O75604 whole entry, looked up): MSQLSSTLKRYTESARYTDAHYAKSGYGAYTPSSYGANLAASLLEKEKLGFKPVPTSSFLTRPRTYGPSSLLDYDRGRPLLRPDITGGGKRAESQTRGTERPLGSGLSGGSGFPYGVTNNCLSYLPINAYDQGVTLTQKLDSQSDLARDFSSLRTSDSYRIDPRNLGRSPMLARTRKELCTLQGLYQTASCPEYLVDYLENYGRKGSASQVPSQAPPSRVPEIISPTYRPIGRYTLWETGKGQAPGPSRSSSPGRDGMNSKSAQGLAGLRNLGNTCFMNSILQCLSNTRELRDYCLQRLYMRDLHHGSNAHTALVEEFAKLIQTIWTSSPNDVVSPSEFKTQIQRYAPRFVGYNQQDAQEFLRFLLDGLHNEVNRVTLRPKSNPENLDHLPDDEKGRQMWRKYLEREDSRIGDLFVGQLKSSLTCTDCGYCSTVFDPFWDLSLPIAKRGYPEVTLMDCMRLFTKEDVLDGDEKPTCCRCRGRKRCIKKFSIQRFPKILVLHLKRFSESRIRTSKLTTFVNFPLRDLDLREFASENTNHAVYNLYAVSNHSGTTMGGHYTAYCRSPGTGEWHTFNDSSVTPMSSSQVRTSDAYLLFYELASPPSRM
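Inhibition is measured in a cell-free coupled assay with 20 nM USP2 core, 20 nM Ub-PLA2 and 20 uM NBD C6-HPC, 2.5 h incubation. Activity normalized to NEM control.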
A number is an active result; - = inactive; ? = inconclusive; . = no result shown; ! = not active in a repeat; [ ] = remark or other dose. Unless noted, calls follow the shape of the dose curve; as a rule, active = well fitted curve in the direction sought with a large enough effect; inconclusive = small, poorly fitted or top-dose-only effect, or another doubt; inactive = no such curve, though single readings can be large; an effect the other way counts as inactive or inconclusive.

SMILES	ALOX15 inhib	Tau fil binding	Hsp90 Hop PPI	USP2a inh
Cc1ccccc1-c1nccc(-n2ccnc2)n1	?	-	-	-
COc1ccc(-c2nc3cncnc3n(-c3ccccc3)c2=O)cc1	-	-	-	-
c1ccc2c(c1)CCN(c1nc3cc4c(cc3s1)OCCO4)C2	4µM	-	-	?
Nc1nc2c(s1)CCc1c-2cnn1-c1ccccc1	2.5µM	20µM	-	-
COC(=O)[C@@H]1C[C@H]1[C@@H](NS(=O)(=O)c1ccc2ccccc2c1)c1ccccc1	.	-	-	.
O=C(NC1CCCCC1)c1cnn2c(C(F)(F)F)cc(-c3ccco3)nc12	25µM	10µM	-	-
Cn1ncc2c(Cl)ncnc21	-[11.4 µM]	-[11.4 µM]	-[11 µM]	.
COc1cc(C2Nc3cccc4cccc(c34)N2)ccc1OC(C)=O	-	-	-	-
CCCCNC(=O)CC1Nc2ccccc2NC1=O (configuration not stated)	-	-	-	.
CCNc1ncc2nc(-c3ccc(Cl)cc3)c(=O)n(-c3ccc(OC)cc3)c2n1	-	-	-	-
CCOC(=O)c1cnc2c(C#N)c(C)nn2c1-c1ccccc1	?	16µM	-[2.3 µM]	.
Nc1nnc(SCc2cccc(C(F)(F)F)c2)s1	-[11.4 µM]	-[11.4 µM]	-[11 µM]	-[7.66 µM]
Cc1csc(-c2coc3cc(O)cc(C)c3c2=O)n1	16µM	-	-	-
CC1(C)[C@@H]2CC[C@]1(C)[C@@H](OC(=O)/C=C\c1ccccc1)C2	-[11.4 µM]	-[11.4 µM]	-[11 µM]	.
CS(=O)(=O)Nc1cccc(-c2nccc(-n3ccnc3)n2)c1	20µM	-	-	-
COc1cc2c(cc1NC(=O)CSCC(=O)O)oc1ccccc12	-	-	-	-
COc1ccccc1CCNC(=O)c1ccoc1C	-	-	-	-
CCCCCCNC(=O)C(C#N)c1nc2ccccc2nc1N1CCCC1 (configuration not stated)	-	-	-	-
N#Cc1cccc(-c2nccc(-n3ccnc3)n2)c1	10µM	-	-	-
COc1ccccc1-c1cncnc1Nc1ccccc1	25µM	-	-	-
O=C1C2C3CCCC3=C3CCCC3C2C(=O)N1c1ccccc1 (configuration not stated)	20µM	-	-	-
Oc1ccccc1C1=Nc2nc3ccccc3n2C(c2ccccc2)C1 (configuration not stated)	-	7.9µM	-	-
O=C1Cc2c([nH]c3ccc(Br)cc23)-c2ccccc2N1	-	32µM!	-	-
Cc1cc(C)c2c(c1)-c1c(ssc1=S)C(C)(C)N2C(=O)CSc1nncn1C	?	2µM	-[11 µM]	-[7.66 µM]
CC(=O)Nc1ccc(OC[C@@H](O)CNC(C)C)cc1	?	39.8µM!	-	-
SMILES	ALOX15 inhib	Tau fil binding	Hsp90 Hop PPI	USP2a inh
Cc1cc(OCc2ccc(F)cc2)nc(-c2ccccc2O)n1	-	-	25µM	-
COc1ccc(-c2cc(C(F)(F)F)n3nc(C)cc3n2)cc1	-	-	?	.
Oc1ccc(/C=C/c2cc(O)cc(O)c2)cc1	-	-	-	.
CC1(C)C(=O)CC[C@@]2(C)C1CC(O)[C@@]1(C)C3=CC(=O)OC(c4ccoc4)[C@]3(C)CCC21 (some centres not stated)	-	.	.	-
CCOc1cccc(C2c3c(oc4cc(C)c(C)cc4c3=O)C(=O)N2CCCN(C)C)c1 (configuration not stated)	-	13µM	-	.
CCCCCCNC(=O)C(C#N)c1nc2ccccc2nc1N1CCOCC1 (configuration not stated)	-	4µM	-	-
O=C(Nc1ccc2ccccc2c1)c1cnccn1	-	25µM	-	-
CCc1cccc2nc3c(c([Si](C)(C)C)c12)Cn1c-3cccc1=O	.	16µM	-	.
CC(=O)c1sc(NC(=O)C2(F)C(F)(F)C(F)(F)C(F)(F)C(F)(F)C2(F)F)nc1C	-	-	-	-
Nc1cc(-c2ccccc2)ccc1O	7.9µM	25µM	-	-
COc1ccc(S(=O)(=O)Nc2ccc3c(c2)OCO3)cc1OC	-	25µM	-	-
COc1cc(S(=O)(=O)NCCc2ccc3c(c2)OCO3)ccc1-n1cnnn1	-	-	-	.
COC(=O)c1ccc(C(NC(=O)OCc2ccccc2)/C(C)=C/[C@@H](C)C(=O)Nc2ccc(OC)cc2)cc1 (some centres not stated)	-	-	-	.
N#CC(C(=O)NCc1ccccc1)c1nc2ccccc2nc1N1CCCC1 (configuration not stated)	-	-	-	-
CCn1c(=O)cc(OCC(=O)Nc2ccccc2N2CCN(C)CC2)c2ccccc21	-	-	-	.
COc1cccc2c(=O)n(CC(=O)NC3CCCC3)ccc12	-	-	-	.
COc1ccc(NC(=O)c2[nH]c(C)c(C(C)=O)c2C)cc1Cl	32µM	-	-	-
CCOC(=O)c1c(C)[nH]c2ccc3c(c12)CN1CCc2cc(OC)ccc2[C@@H]1O3	-	2.5µM	-	.
CCCCOC(=O)c1ccc(NC(=O)c2cnccn2)cc1	-	25µM	-	-
Cc1cc(C)n2c(SC/C(O)=C(\C#N)c3nc4ccccc4[nH]3)nnc2n1	-	10µM	-	-
CCOC(=O)Cc1nnc2c(Nc3ccc(Cl)cc3)nc3nonc3n12	-	16µM	-	-
Cc1cc(C(=O)CSc2nnc(-c3cccs3)o2)c(C)n1-c1ccccc1	20µM	-	-	-
COc1cc2c(cc1NCc1ccccn1)oc1ccccc12	?	32µM	?	-
CCN1CCN(c2cc(C)c3cc(NC(=O)c4ccc(Br)o4)ccc3n2)CC1	-	-	-	-
COc1cc2[nH]c(=O)n(CCC(=O)NC3CCCC3)c(=O)c2cc1OC	-	-	-	-
SMILES	ALOX15 inhib	Tau fil binding	Hsp90 Hop PPI	USP2a inh
CCN(CCCNC(=O)CCCN1C(=O)COc2ccc(C)cc21)c1cccc(C)c1	?	15.8µM	-	-
CCN(CC)c1ccc(N)cc1	-	13µM	?	.
CC(=O)[C@@]1(N=Nc2ccc(S(N)(=O)=O)cc2)CCOC1=O	-[11.4 µM]	-[11.4 µM]	-[11 µM]	.
Cc1cc(OCCCCCNCCO)cc(C)c1Cl	-[11.4 µM]	2.5µM	-[11 µM]	-[7.66 µM]
C#CCCCC(=S)Nc1ccccc1	.	-	?	.
COCCn1c(=O)c(-c2ccc(F)cc2)nc2cnc(N3CCOCC3)nc21	-	-	-	-
OC1CN=C2CCCc3c2n(c2ccc(Cl)cc32)C1 (configuration not stated)	?	7.9µM	-	-
CC(N)=NCCC[C@H](N)C(=O)O	-	?	-	-
COc1cc(O)c(C(=O)/C=C/c2ccc(O)c(OC)c2)c(OC)c1	-	.	.	-
Nc1nc2c(c(=O)[nH]1)N=C(CNc1ccc(C(=O)NC(CCC(=O)O)C(=O)O)cc1)CN2 (configuration not stated)	-	.	.	.
NS(=O)(=O)c1ccc(N=Nc2ccc[nH]c2=O)cc1	3.2µM	-[11.4 µM]	-[11 µM]	.
COC(=O)N1CCC2(CCN(Cc3nccs3)CC2)CC1	-	-	-	-
O=C(CC1Nc2ccccc2NC1=O)NCc1cccnc1 (configuration not stated)	16µM	-	-	-
COc1ccc(C(=O)C2C3C4COC(O4)C(=O)C3C3C=Cc4ccccc4N32)c(OC)c1 (configuration not stated)	-	.	.	.
